PubChem BioAssay AID620 (Sanford-Burnham Center for Chemical Genomics, 2007)
The whole screen tested about 87,000 compounds, of which about 360 (0.41%) were called active. The sample as a whole holds a higher share of actives than the screen did. A number with no mark means an inactive call. Rule as the data show it: active = cytotoxicity above about 50%; inactive = the rest.

Experiment: cytotoxicity in HT1080 fibrosarcoma cells, cell-based, fluorescence readout (AID 620);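 also: cells exposed to compound overnight then 4 h with Alamar Blue; 0% = vehicle DMSO and 100% = killing control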
Settings: HT1080 viability, at 10 µM, hits give high values

Row | SMILES | cytotoxicity
1 | COc1cc(C)c(C(C)C)cc1S(=O)(=O)n1cnc(C)c1 | 61.2% (active)
2 | CC1=CC(C)(C)N(S(=O)(=O)c2ccc(F)cc2)c2ccc(C)cc21 | 61% (active)
3 | CCc1nnc(NC(=O)Cn2nc(-c3ccccc3OC)ccc2=O)s1 | 10.1%
4 | CC(=O)c1c(C)[nH]c(C(=O)N2CCN(c3ccc(F)cc3)CC2)c1C | -1.4%
5 | Nc1[nH]c(=S)[nH]c(=O)c1-c1ccccc1 | -5%
6 | CCOC(=O)/C(=C/Nc1ccccc1)[N+](=O)[O-] | -10.2%
7 | CCN1CCN(c2ncc3c(n2)CC(c2cc(OC)c(OC)c(OC)c2)CC3=O)CC1 (stereo not given) | 51.1% (active)
8 | CN(C)c1ncc(C2=C(Cl)C(=O)C(N3CCCC3)=C(Cl)C2=O)s1 | 16.7%
9 | COc1ccc(C(=O)CSc2nc(SC)ns2)cc1OC | 7.5%
10 | CCOC(=O)CNC(=O)CSc1nnc(Cn2c(=O)sc3ccccc32)n1C | -4.4%
11 | O=C(NCc1csc(-c2ccccc2)n1)c1ccco1 | -1.4%
12 | CCn1ncc(C2=NOC(C(=O)Nc3ccc(C)cc3)C2)c1C (stereo not given) | 7.8%
13 | CCOC(=O)c1ccccc1NC(=O)Cn1c(-c2nonc2N)nc2ccccc21 | 60.4% (active)
14 | CCC1CCCN1Cn1cnc2c([nH]c3ccccc32)c1=O (stereo not given) | 2.5%
15 | COc1ccc(NC(=O)CCN2CCN(S(=O)(=O)c3ccc(Cl)cc3)CC2)cc1 | -5.2%
16 | COc1ccc(-c2cn3ccccc3n2)cc1OC | 14.9%
17 | CCOC(=O)c1c(NC(=O)CN(C)C)sc(C(=O)N(CC)CC)c1C | 25.3%
18 | O=C(c1ccccc1-c1ccccc1)N1CCCC1 | 7.3%
19 | COc1ccc(S(=O)(=O)CCC(=O)NCCc2ccc(C)cc2)cc1 | -7.2%
20 | Cc1cc(C)c(C)c(S(=O)(=O)NCc2ccco2)c1C | 24.4%
21 | O=C(COC(=O)c1cnccn1)NCCc1ccccc1 | -15.3%
22 | O=C1C2CCCN2C(c2cccc(F)c2)N1c1cccc(Cl)c1 (stereo not given) | 8.3%
23 | N#Cc1c(-c2ccc(Cl)cc2)ccn2nc(C3CCCCC3)nc12 | -4%
24 | CCCN1CCN(C(c2cc3cc4c(cc3[nH]c2=O)OCO4)c2nnnn2C(C)(C)C)CC1 (stereo not given) | 1.4%
25 | O=c1[nH]c(=O)n([C@H]2C[C@H](O)[C@@H](CO)O2)cc1F | 58.1% (active)

Row | SMILES | cytotoxicity
26 | COc1ccccc1C1CC(=O)Nc2cc3c(cc21)OCCO3 (stereo not given) | 52.2% (active)
27 | Cc1ccc(S(=O)(=O)Nc2cccc3cccnc23)cc1 | -3%
28 | CN(C)c1ccc(-c2nn3c(-c4ccc(Cl)cc4)nnc3s2)cc1 | -10.2%
29 | O=C(OCn1ncc(Br)c(Br)c1=O)c1ccc(F)cc1 | 95.8% (active)
30 | O=C1CC(c2ccc3c(c2)OCO3)c2cc3c(cc2N1)OCCO3 (stereo not given) | 8.1%
31 | CCOc1ccc2nc(SCC(=O)NC(=O)NCc3ccco3)[nH]c2c1 | -12.9%
32 | Cc1cc2nc(NC3=NCN(CCCN4CCOCC4)CN3)nc(C)c2cc1C | 4.7%
33 | O=C(C1CCC(CNc2c(N3CCCCC3)c(=O)c2=O)CC1)N1CCCCC1 (stereo not given) | -4.8%
34 | O=C(c1ccc2c3c(cccc13)CC2)N1CCOCC1 | -18.7%
35 | CC(C)(C)C1(c2ccccc2)NC(=O)N(CC(=O)N2CCOCC2)C1=O (stereo not given) | 2.6%
36 | COc1ccccc1-c1cc(C(F)(F)F)nc(S(=O)(=O)CCCC(=O)N2CCCCC2C)n1 (stereo not given) | 18.6%
37 | O=C(Cc1n[nH]c(=O)c2ccccc12)OCC(=O)c1ccc2c(c1)OCCO2 | 60.4% (active)
38 | CCN(CC)c1ccc(C(=S)N2CCN(c3ccccc3)CC2)cc1 | -2.9%
39 | CSc1nnc(-c2ccc(S(=O)(=O)N3CCOCC3)cc2)n1CC1CCCO1 (stereo not given) | 0.1%
40 | CC1=CC(C)(C)N(S(=O)(=O)c2ccc(C)cc2)c2ccc(C)cc21 | 64.1% (active)
41 | CS(=O)(=O)N(CC(=O)N1CCN(c2ccccc2)CC1)C1CCCCC1 | -5.1%
42 | Cc1ccc(Cc2c(C)nc3nc(SCC(=O)NCc4ccco4)nn3c2C)cc1 | 69.7% (active)
43 | Cc1c(C(=O)OCCOC(C)C)[nH]c2c1C(=O)CC(c1ccco1)C2 (stereo not given) | 66.2% (active)
44 | O=c1oc2c(CN3CCOCC3)c(O)c(Cl)cc2c2c1CCC2 | 7.1%
45 | Cc1cnc(C(=O)OCC(=O)N2c3ccccc3NC(=O)C2(C)C)cn1 | -0.5%
46 | CCc1ccc2[nH]cc(C(=O)N3CCCCCC3)c(=O)c2c1 | -11%
47 | Cc1ccc2cc3c(N)c(C(=O)N4CCOCC4)sc3nc2c1 | 3.2%
48 | COc1cccc(/C(O)=C2\C(=O)C(=O)N(c3ccccn3)C2c2cccc(OC)c2OC)c1 (stereo not given) | 21.5%
49 | CCOC(=O)c1[nH]c(C)c(C(=O)OCC)c1C | 2.3%
50 | CC(=O)Nc1ccc(NC(=O)Cn2c(CC(=O)N3CCCC3)nc3ccccc32)cc1 | -27.7%

Row | SMILES | cytotoxicity
51 | O=C(Nc1ccc(NC(=O)C2CCCCC2)nc1)c1ccco1 | -0.2%
52 | Cc1cc(C)cc(OC(=O)N2CCOCC2)c1 | 3.6%
53 | COCC(=O)Nc1c(C(=O)Nc2ccccc2OC)oc2ccccc12 | -17.1%
54 | CC1CC(C)CN(C(=O)c2ccccc2Nc2ccc(SC(F)F)cc2)C1 (stereo not given) | -5.3%
55 | COc1ccccc1NC(=O)N(Cc1ccco1)Cc1cc2cccc(C)c2[nH]c1=O | -8%
56 | CCC(C(=O)c1ccc(O)cc1)c1ccccc1 (stereo not given) | -4%
57 | COC(=O)c1ccc(C)c(NS(=O)(=O)c2ccc(OC)c(OC)c2)c1 | 4%
58 | CCOc1ccccc1NC(=O)CN(c1ccc(OC)cc1)S(=O)(=O)c1c(C)noc1C | 53.1% (active)
59 | O=c1c2cc(Br)ccc2nc2n1CCCCC2 | -8.5%
60 | CCCc1nc2sc3ccccc3c(=O)c2c(=O)n1Cc1ccco1 | 21%
61 | Cc1cccc(C)c1-n1c(C)cc(/C=C2\NC(=O)NC2=O)c1C | 15.3%
62 | O=C(O)c1ccccc1C(=O)N1CCN(c2cccc(Cl)c2)CC1 | 8.7%
63 | CCCCCn1c(=O)[nH]c2cc(C(=O)NCCCN3CCCCC3)ccc2c1=O | -6%
64 | Brc1ccc(C2C3=C(Nc4ncnn42)c2ccccc2OC3c2ccncc2)cc1 (stereo not given) | 44.4%
65 | Cn1c(Cn2nnc3ccccc32)nnc1SCC(=O)NCc1ccc2c(c1)OCO2 | -4.4%
66 | Clc1ccc(C2=Nn3c(nnc3-c3n[nH]c4c3CCC4)SC2)cc1 | 6.1%
67 | CCOC(=O)c1cn(CC(=O)Nc2ccc(C)cc2)nn1 | -1.5%
68 | Cc1nc(CSc2nc3[nH]ncc3c(=O)n2-c2ccccc2)cs1 | -1.5%
69 | COc1ccc(-c2cc(-c3cccs3)c(C#N)c(SCC(=O)NCc3ccco3)n2)cc1 | 55.1% (active)
70 | O=C(CSc1oc(-c2ccc(F)cc2)nc1S(=O)(=O)c1ccc(F)cc1)NCC1CCCO1 (stereo not given) | 4.4%
71 | O=S(=O)(Nc1cccc2ncccc12)c1cccs1 | 85% (active)
72 | Cn1c(=N)n(CC(=O)O)c2ccccc21 | 0.2%
73 | COc1cc(C2CC(=O)c3cnc(N4CCN(Cc5ccccc5)CC4)nc3C2)cc(OC)c1OC (stereo not given) | 52.5% (active)
74 | CSCC[C@H](Nc1ncnc2sc(C)c(C)c12)C(=O)O | -6%
75 | Cc1nnc(SCC(=O)c2cc(C)n(-c3ccc4c(c3)OCO4)c2C)s1 | 61.4% (active)

Row | SMILES | cytotoxicity
76 | O=C(Nc1ccccc1N1CCCCC1)c1ncoc1-c1ccc(F)cc1 | -6.7%
77 | Cc1cc(C)c2nc(SCC(=O)Nc3ccccc3N3CCOCC3)c(C#N)cc2c1 | 4.9%
78 | COc1cc2c(C(=O)N3CCN(c4cccc(Cl)c4)CC3)cn(C)c(=O)c2cc1OC | 20.5%
79 | Cc1ccc(S(=O)(=O)N2CCN(C(=O)CN3CCOCC3)C2c2ccccc2)cc1 (stereo not given) | 1.5%
80 | COc1ccc(CC2C(=O)OC(C)(C)OC2=O)cc1 | -9.2%
81 | COc1ccc(C(=O)N2CCN(c3cccc(Cl)c3)CC2)c(OC)c1 | 15.6%
82 | CCOC(=O)c1ccc(NC(=O)C(CC)(CC)C(=O)OCC)cc1 | -4.9%
83 | Nc1cccc(Nc2nc(OC(C(F)(F)F)C(F)(F)F)nc(OC(C(F)(F)F)C(F)(F)F)n2)c1 | -15.3%
84 | Cn1c(N)c(C(=O)COC(=O)c2cc(C(F)(F)F)nc3ccccc23)c(=O)n(Cc2ccccc2)c1=O | 5.9%
85 | O=C(Nc1cccc(-c2cc3ccccc3oc2=O)c1)c1ccc(Br)o1 | -1.6%
86 | Cc1cc(NC(=O)CSc2nnc3c(C)cc4c(C)ccc(C)c4n23)no1 | 58.9% (active)
87 | CC(=O)c1cccc(NC(=O)c2cc3ccccn3n2)c1 | 6.1%
88 | O=c1cc(N2CCN(Cc3ccccc3)CC2)[nH]c(=O)n1-c1cccc(C(F)(F)F)c1 | 12.7%
89 | O=[N+]([O-])/C(C(Cl)=C(Cl)Cl)=C(\Nc1ccc(F)cc1)n1cncn1 | 10.6%
90 | COc1ccc(OC)c(C2=Nn3c(nnc3-c3cc(OC)c(OC)c(OC)c3)SC2)c1 | 64.1% (active)
91 | COc1ccc(C2C3=C(Nc4ncnn42)c2ccccc2CC3)cc1OC (stereo not given) | -2.9%
92 | Cc1ccsc1C(=O)N1CC(=O)Nc2ccccc21 | -1.3%
93 | Cc1ccc(C(C(=O)NCc2ccccc2)N(C(=O)c2csnn2)c2cccc3ccccc23)o1 (stereo not given) | -5.1%
94 | CCOC(=O)c1ccc(NC(=O)CC2C(=O)N(c3ccc(F)cc3)C(=O)N2CCC(C)C)cc1 (stereo not given) | 4.5%
95 | CCN(CC)C(=O)CN(C#N)c1nc(NC(C)C)nc(NC(C)C)n1 | -2%
96 | CCOC(=O)Cn1nc(-c2ccc(Cl)cc2)ccc1=O | -5%
97 | O=C1CN(C(=O)c2ccccc2)c2ccccc2N1 | 1.9%
98 | CC(CCc1ccccc1)NC(=O)CSc1nnnn1C (stereo not given) | 9.7%
99 | C=C(C)COc1ccc(-c2n[nH]c(C)c2-c2ccc(Br)cc2)c(O)c1 | 50.7% (active)
100 | COc1ccc(-c2cc(C(F)(F)F)nc(S(C)(=O)=O)n2)cc1OC | 10.4%
